# In the supplement of paper PMC9262897, “Low-cost anti-mycobacterial drug discovery using engineered E. coli” (Nature Communications, 2022):
# Where a name gives a salt, the structure may show the parent alone. ± gives the standard deviation of the averaged measurements.
# Tested on: E. coli TESEC Mtb Asd
# Assay: growth (OD600 after 10 h); higher = more growth (less inhibition)
# Settings: arabinose induction (level): High; compound 0.1 mM; raw OD600 reference: median of DMSO wells 0.331, cell-free background 0.041
# Method: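 TESEC E. coli strains in which the native enzyme is deleted and replaced by arabinose-inducible Mtb Asd, DapB, CysH or TrpD, each grown in its selective medium. Strains were screened against the Prestwick library at 0.1 mM and 1% DMSO in 384-well format at low and high arabinose induction. Growth is read as OD600 after 10 h in triplicate.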
row,Structure (SMILES),growth
1,CN1CCN(c2c(F)cc3c(=O)c(C(=O)O)cn4c3c2SCC4)CC1 [Rufloxacin],0.04973 ± 0.00045
2,CC(=O)OCC(=O)[C@@]1(OC(C)=O)[C@@H](C)C[C@H]2[C@@H]3C[C@H](F)C4=CC(=O)C=C[C@]4(C)[C@@]3(F)[C@@H](O)C[C@@]21C [Diflorasone Diacetate],0.263 ± 0.03
3,CS(=O)(=O)c1ccc([C@@H](O)[C@@H](CO)NC(=O)C(Cl)Cl)cc1 [Thiamphenicol],0.0715 ± 0.0096
4,CSc1nc2cc(Cl)c(Oc3cccc(Cl)c3Cl)cc2[nH]1 [Triclabendazole],0.0558 ± 0.0083
5,CC(C)(CO)C(O)C(=O)NCCCO (configuration not stated) [Panthenol (D)],0.357 ± 0.034
6,Cc1onc(-c2ccccc2Cl)c1C(=O)N[C@@H]1C(=O)N2[C@@H]1SC(C)(C)[C@@H]2C(=O)O [Cloxacillin sodium salt],0.32 ± 0.051
7,OCCN(CCO)c1nc(N2CCCCC2)c2nc(N(CCO)CCO)nc(N3CCCCC3)c2n1 [Dipyridamole],0.079 ± 0.002
8,CN(C)CCN(Cc1ccc(Cl)cc1)c1ccccn1 [Chloropyramine hydrochloride],0.171 ± 0.017
9,CCCCOC(=O)c1ccc(N)cc1 [Butamben],0.566 ± 0.058
10,Nc1c(Br)cc(Br)cc1CN[C@H]1CC[C@H](O)CC1 [Ambroxol hydrochloride],0.168 ± 0.021
11,C[C@]12CC[C@@H]3c4ccc(OS(=O)(=O)O)cc4CC[C@H]3[C@@H]1CCC2=O [Estropipate],0.301 ± 0.023
12,CC(NCCC(c1ccccc1)c1ccccc1)c1ccccc1 (configuration not stated) [Fendiline hydrochloride],0.0469 ± 0.0006
13,C[C@@H]1C[C@H]2[C@@H]3C[C@H](F)C4=CC(=O)C=C[C@]4(C)[C@@]3(F)[C@@H](O)C[C@]2(C)[C@@]1(O)C(=O)COC(=O)C(C)(C)C [Flumethasone pivalate],0.256 ± 0.022
14,COc1cc(C(=O)NC2CCCNC2)cc(OC)c1OC (configuration not stated) [Troxipide],0.353 ± 0.075
15,"COCCc1ccc(OCC(O)CNC(C)C)cc1 (racemic) [Metoprolol-(+,-) (+)-tartrate salt]",0.311 ± 0.028
16,CC(Oc1c(Cl)cccc1Cl)C1=NCCN1 (configuration not stated) [Lofexidine],0.261 ± 0.069
17,N#CC(c1ccc(Cl)cc1)c1c(Cl)cc(-n2ncc(=O)[nH]c2=O)cc1Cl (configuration not stated) [Diclazuril],0.048 ± 0.0019
18,Cc1cc(C(C)(C)CC(C)(C)C)ccc1OCCOCC[N+](C)(C)Cc1ccccc1 [Methyl benzethonium chloride],0.0532 ± 0.001
19,CC(=O)CC(c1ccc([N+](=O)[O-])cc1)c1c(O)c2ccccc2oc1=O (configuration not stated) [Acenocoumarol],0.26 ± 0.023
20,COCC1=C(C(=O)OC(C)OC(=O)OC(C)C)N2C(=O)[C@@H](NC(=O)/C(=N\OC)c3csc(N)n3)[C@H]2SC1 (some centres not stated) [Cefpodoxime proxetil],0.215 ± 0.051
21,CC(=O)OCC(=O)[C@@]12OC(C)(C)O[C@@H]1C[C@H]1[C@@H]3C[C@H](F)C4=CC(=O)C=C[C@]4(C)[C@@]3(F)[C@@H](O)C[C@@]12C [Fluocinonide],0.434 ± 0.046
22,COc1ccc([C@@H]2Sc3ccccc3N(CCN(C)C)C(=O)[C@@H]2OC(C)=O)cc1 [Diltiazem hydrochloride],0.248 ± 0.063
23,CC(=O)N[C@@H](CC(=O)N[C@@H](CCC(=O)O)C(=O)O)C(=O)O [Spaglumic acid],0.227 ± 0.021
24,Cc1ccnc(NS(=O)(=O)c2ccc(N)cc2)n1 [Sulfamerazine],0.437 ± 0.023
25,N=c1nc(N2CCCCC2)cc(N)n1O [Minoxidil],0.371 ± 0.048
26,COc1ccc2c(c1)c(CC(=O)O)c(C)n2C(=O)c1ccc(Cl)cc1 [Indomethacin],0.172 ± 0.017
27,CN1CC2c3ccccc3Oc3ccc(Cl)cc3C2C1 (configuration not stated) [Asenapine maleate],0.229 ± 0.031
